Molecules are shown by their SMILES. The campaign covered roughly 1,300 compounds. About 240 (18%) were called active. Roughly 8% stayed inconclusive and do not appear here. These entries were drawn from the full list. Potency and affinity values are given separately. Values without a mark were called inactive. The rule behind the calls is not given here.

A short description of this test: HepG2 cell cytotoxicity, dose response, cytotoxicity control, cherry-picked samples (AID 1159577).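 Note: 0% = neutral control wells and -100% = positive control wells.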 The settings on record: HepG2 cytotoxicity counterscreen, plate reader; series mostly up to 19.5 µM; activity change, negative = cytotoxicity: at the top concentration.
As to `FC(F)(F)c1cccc(CN2[C@@H]3CNC[C@H]2[C@@H]3c2ccc(-c3cccnc3)cc2)c1`, the “activity change, negative = cytotoxicity” value was 4.45%.
The result for `c1cncc(-c2ccc(C3[C@@H]4CN(Cc5nccs5)C[C@H]3N4)cc2)c1` (stereo partly specified) reads -6.36% [at 21 µM]; that for `Cc1cccc(S(=O)(=O)N2C[C@@H]3N[C@H](C2)C3c2ccc(-c3cccnc3)cc2)c1` (stereo partly specified), 16.7%.
The result for `Fc1cccc(-c2ccc(C3[C@@H]4CN(Cc5cncnc5)C[C@H]3N4)cc2)c1` (stereo partly specified) reads -17.6%; that for `O=C(C1CCCC1)N1CC(=O)N2[C@H](CO)[C@H](c3ccc(-c4cccnc4)cc3)[C@H]2C1`, -3.82% [at 21 µM].
Turning to `C[C@@H]1CN([C@H](C)CO)S(=O)(=O)c2ccc(C#Cc3ccccc3)cc2O[C@H]1CN(C)S(=O)(=O)c1cn(C)cn1`, the “activity change, negative = cytotoxicity” value was -9.83%.
Take `CC(C)C#Cc1ccc([C@@H]2[C@@H](CO)N3C(=O)CN(C(=O)C4CCCCC4)C[C@@H]23)cc1`: the “activity change, negative = cytotoxicity” value was 10.8%.
The figure for `CO[C@@H]1CN(C)C(=O)c2ccc(NC(=O)C3CC3)cc2OC[C@@H](C)N(Cc2ccccc2)C[C@H]1C` is 18.3%; for `CC(=O)N1CC2(C1)[C@@H](c1ccc(-c3cccc(F)c3)cc1)[C@@H](CO)N2CC1CCCC1` it is -0.52% [at 21 µM]; for `O=C(c1ccccc1F)N1C[C@H]2[C@@H](c3ccccc31)[C@@H](CO)N2C(=O)c1ccc(F)cc1` it is 9.79%.
The figure for `CCS(=O)(=O)N1CC2(CN(Cc3ccccc3F)[C@@H](CO)c3[nH]c4cc(OC)ccc4c32)C1` is 10.7%; for `CCCC(=O)Nc1ccc2c(c1)OC[C@@H](C)N(Cc1ccccc1F)C[C@@H](C)[C@H](OC)CN(C)C2=O` it is 8.16%.
The result for `O=C(c1ccncc1)N1CC(=O)N2[C@H](C1)[C@@H](c1ccc(-c3cccnc3)cc1)[C@@H]2CO` reads 14.1%; that for `COc1ccc(C#Cc2ccc([C@H]3[C@H]4CN(C(=O)c5ccccc5)CC(=O)N4[C@H]3CO)cc2)cc1`, 6.6%; that for `O=C(C1CCCCC1)N1CC(=O)N2[C@H](CO)[C@@H](c3ccc(C#CCc4ccccc4)cc3)[C@@H]2C1`, 6.41%.
On to `COc1cccc(C#Cc2ccc([C@H]3[C@@H](CO)N4C(=O)CN(C(=O)c5ccccc5)C[C@H]34)cc2)c1`, for which the “activity change, negative = cytotoxicity” value is -15.4%.
The result for `O=C(Cc1ccccc1)N1CC(=O)N2[C@H](CO)[C@H](c3ccc(C#CCc4ccccc4)cc3)[C@H]2C1` reads -5.15%; that for `O=C(C1CCC1)N1CC(=O)N2[C@H](CO)[C@@H](c3ccc(C#CCc4ccccc4)cc3)[C@H]2C1`, -13.3%; that for `O=C(C1CCC1)N1CC(=O)N2[C@H](CO)[C@@H](c3ccc(C#CCc4ccccc4)cc3)[C@@H]2C1`, -13.9%.
Regarding `O=C(C1CCCC1)N1CC(=O)N2[C@H](CO)[C@@H](c3ccc(C#CCc4ccccc4)cc3)[C@@H]2C1`, the “activity change, negative = cytotoxicity” value is -5.22%.
The figure for `O=C(C1CC1)N1CC(=O)N2[C@H](CO)[C@@H](c3ccc(C#CCc4ccccc4)cc3)[C@@H]2C1` is 17.3%.
The figure for `C[C@H]1CN([C@@H](C)CO)C(=O)c2c(c3ccccc3n2C)-c2ccccc2CO[C@@H]1CN(C)S(=O)(=O)c1ccc(F)cc1` is 12.3% [at 21 µM]; for `N#C[C@H]1[C@@H](c2ccc(C#Cc3ccccc3F)cc2)[C@@H](CO)N1C(=O)C1CCC1` it is -18%; for `C[C@H]1CN([C@@H](C)CO)S(=O)(=O)c2ccc(C#Cc3ccccc3)cc2O[C@H]1CN(C)C(=O)C1CC1` it is 0.74%.
Take `CCCC(=O)Nc1ccc2c(c1)OC[C@@H](C)N(Cc1cc(F)ccc1F)C[C@@H](C)[C@H](OC)CN(C)C2=O`: the “activity change, negative = cytotoxicity” value was 14%.
The result for `COc1ccccc1-c1ccccc1[C@H]1[C@H](C#N)N(C(=O)C2CCC2)[C@H]1CO` reads 8.19%; that for `COc1ccccc1S(=O)(=O)N(C)C[C@H]1Oc2cc(/C=C/c3ccccc3)ccc2S(=O)(=O)N([C@H](C)CO)C[C@@H]1C`, -16.6%.
As to `COc1ccc(NC(=O)Nc2ccc3c(c2)[C@@H]2C[C@H](CC(=O)N[C@@H](C)c4ccccc4)O[C@H](CO)[C@@H]2O3)cc1`, the “activity change, negative = cytotoxicity” value was -17.7%.
The figure for `O=C(C1CC1)N1C[C@@H]2N[C@H](C1)C2c1ccc(-c2ccccc2F)cc1` (stereo partly specified) is 2.15%.
The result for `CN(C)C(=O)c1ccc(-c2ccc([C@H]3[C@H](CO)N4CCCCN(C(=O)C5CC5)C[C@@H]34)cc2)cc1` reads 2.99%; that for `N#Cc1ccc(-c2ccc(C3[C@@H]4CN(C(=O)C5CCCCC5)C[C@H]3N4)cc2)cc1` (stereo partly specified), -12.2% [at 21 µM]; that for `N#Cc1ccc(-c2ccc(C3[C@@H]4CN(C(=O)C5CCCC5)C[C@H]3N4)cc2)cc1` (stereo partly specified), 4.25%.
The figure for `CN(C)CC(=O)N1C[C@@H]2N[C@H](C1)C2c1ccc(/C=C/c2ccccc2)cc1` (stereo partly specified) is -13.3%; for `CN(C)CC#Cc1ccc([C@H]2[C@H](CO)N3CCCCN(C(=O)CN(C)C)C[C@@H]23)cc1` it is 12.3%.
For `COc1ccc(CNC(=O)C[C@H]2C=C[C@@H](NS(=O)(=O)c3cccc(OC)c3)[C@@H](CO)O2)cc1`, the “activity change, negative = cytotoxicity” value was -6.58% [at 21 µM].
The result for `Cc1noc(C)c1NC(=O)Nc1ccc2c(c1)C(=O)N([C@H](C)CO)C[C@@H](C)[C@@H](CN(C)S(C)(=O)=O)O2` reads -16.8%.

Values taken from PubChem BioAssay AID1159577 (Broad Institute, 2015).
